This is an account of results in PubChem BioAssay (NCI).

About 83,000 compounds went through this panel and 20% of them were active in at least one assay; those are over-represented in the sample as a whole.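 Results are percent growth after 48 hours of single-concentration exposure. 100 means growth as in untreated cells, lower positive values show inhibition; negative values down to -100 show cell death.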 Values without a mark were called inactive. Calls of active or inactive are those of the source.

The experiment relates to SNB-75 CNS. Put plainly: NCI-60 one-dose screen, 48 h (100 = growth as untreated, 0 = no growth, -100 = all killed). To be noted: 10 µM. On the procedure: Growth inhibition of the SNB-75 human tumor cell line is measured as a screen for anti-cancer activity. Cells are grown in 96 well plates and exposed to the test compound for 48 hours. Compounds are tested at a single concentration, which is 10^-5 M for most compounds. The reported endpoint is percent growth (GI% or GIPRCNT), where numbers from 0 - 100% represent growth inhibition, and numbers from -100% - 0 represent cell death. For example, a value of 40 represents 60% growth inhibition. A value of 0 means no net growth occurred over the course of the experiment. A value of -40 indicates 40% of cells at the beginning of the experiment died by the end of the experiment. A value of -100 means all cells are dead at the end of the experiment.
NCI-60 Human Tumor Cell Lines Screen was performed using the standard one-dose NCI protocol, which is described in more detail at https://dtp.cancer.gov/discovery_development/nci-60/default.htm.
Compounds with GIPRCNT values below 10 were considered active. Activity score was based on GIPRCNT using the following formula: […]
Score is 0 for GIPRCNT values of 100 or above, 50 for GIPRCNT values of 0, and 100 for GIPRCNT values of -100.
Regarding `COc1ccc(C2N(c3ccc(Br)cc3)N=C(C(C)=O)N2[C@H]2[C@H](OC(C)=O)O[C@H](COC(C)=O)[C@@H](OC(C)=O)[C@@H]2OC(C)=O)cc1` (stereo not given in full), the growth was 74.7%.

Turning to `O=C(NO)c1ccc(Cn2ccc3c(NCc4ccccc4)ncnc32)cc1`, the growth is -8.17% (active). The value for `O=C1CCC(N2Cc3c(NCc4ccc(-c5ccccc5)cc4)cccc3C2=O)C(=O)N1` (stereo not given) was 85.9%; that for `CCN1CCN(c2ccc(NC(=O)Nc3ccc(-c4cc(C(=O)NC(C)C)c5ncccc5n4)cc3)cc2C(F)(F)F)CC1` was -94.3% (active); that for `Cc1ccc(C(=O)NCCCNc2nc(Nc3ccc(N4CCN(C)CC4)cc3)nc3ccsc23)cc1` was 71.9%.

On to `OCc1[nH]nc2cc(Nc3ncc4ccc(Br)c(OC5CCC(O)CC5)c4n3)ccc12` (stereo not given), for which the growth was -44.1% (active).

On to `CC1(C)CC[C@]23CC[C@]4(C)[C@H](CC[C@@H]5[C@@]6(C)CC[C@H](N)C(C)(C)[C@@H]6CC[C@]54C)[C@H]2[C@H]1OC3=O`, for which the growth was -75.3% (active). Then `CCCCSc1nc(Nc2ccc(/C(C)=N/NC(N)=S)cc2)c(C#N)c(-c2ccc(OC)cc2)n1`, with 37.7%. Then `O=C1Nc2ccc(Cl)cc2/C1=C/c1ccc(OCc2ccc(Br)cc2F)cc1`, with 18.3%; and `CC1(c2ccccc2)NC(=O)N(CC(=O)Nc2ccc(C(=O)/C=C/c3ccc(Cl)cc3)cc2)C1=O` (stereo not given), with 37.5%. The value for `C=C1CCC2C3(C)COC(c4cccc(F)c4)OC3CCC2(C)C1CC(O)C1=CCOC1=O` (stereo not given) was 74.2%; that for `O=C(Nc1cc(Cl)cc(Cl)c1)Nc1cc(Cl)cc(Cl)c1` was -14.1% (active); that for `COc1ccc([C@H]2C(C(=O)c3ccc(Cl)cc3)C3(N[C@@H]2c2ccccc2)C(=O)Nc2ccc(Cl)cc23)cc1` (stereo not given in full) was 35.8%.

For the molecule `COc1ccc(CN2[C@@H](C(=O)NCc3ccc(C(=O)NO)cc3)Cc3c([nH]c4ccccc34)[C@@H]2C2CC2)cc1`, the growth was -12% (active). Then `Cc1ccc2nc(COc3ccc(C(=O)NNC(=S)NC(=O)c4ccccc4)cc3)[nH]c2c1`, with 41.6%; and `COc1ccc(CCN2C(=O)/C(=C/c3csc(C#N)n3)SC2=S)cc1`, with 53.2%; and `COc1cc(-c2nc3cc(Cl)c(Cl)cc3[nH]2)ccc1OCc1nnc(-c2ccc(Br)cc2)o1`, with -58.8% (active). The value for `CC(=O)Nc1ccc(-c2cn(-c3cccc(C(=O)Nc4cccc(OC(F)(F)F)c4)c3)nn2)cn1` was 118%; that for `COC1=C[C@]23CCC(=O)N2CCc2cc4c(cc2[C@@H]3[C@@H]1OC(=O)CCCC(C)C)OCO4` was 120%; that for `COC1CC(Cn2cc(COc3ccc4ccc(=O)oc4c3)nn2)C(OCc2ccccc2)C(OCc2ccccc2)C1OCc1ccccc1` (stereo not given) was 92.5%. The value for `Cc1ccc(C(=O)N/C(=C2/OCCN2C)[P+](c2ccccc2)(c2ccccc2)c2ccccc2)cc1` was 99.9%; that for `CN1C(=O)N(C)C2SC(N/N=C/c3ccccc3F)=NC21` (stereo not given) was 91.1%; that for `CN1CCN(Cc2ccc(NC(=O)c3cncc(C#Cc4cnc5ccc(N[C@@H]6CCOC6)nn45)c3)cc2C(F)(F)F)CC1` was -96.1% (active).

Consider `CC(=O)NNc1ccc2nnc(-c3ccc(Br)cc3)n2n1`, for which the growth was 121%. On to `O=C(N/N=C/c1ccc(B(O)O)o1)c1[nH]c2ccc(Br)cc2c1-c1ccccc1`, for which the growth was 98.1%. The value for `COc1cc(/C=C/C(=O)c2ccc(S(=O)(=O)NCCNc3nc(Nc4ccc(F)cc4)nc(N(C)C)n3)cc2)cc(OC)c1OC` was 88.2%; that for `Cc1ccc(-c2ccc(SCC(=O)Nc3ccc(Cl)c(C(F)(F)F)c3)nn2)cc1` was -23.5% (active). The value for `O=C(NCCCCCCCCCC[P+](c1ccccc1)(c1ccccc1)c1ccccc1)c1ccc(-n2nc(-c3ccccc3O)nc2-c2ccccc2O)cc1` was -27.1% (active); that for `Cc1ccn2c(C(=O)c3ccc(Br)cc3)cc(-c3cc(-c4ccc(N(C)C)cc4)c(C#N)c(N)n3)c2c1` was 118%.

Turning to `O=C(Nc1ccc(I)cc1)Nc1nc2ccc([N+](=O)[O-])cc2s1`, the growth was -93.4% (active).

As to `NS(=O)(=O)c1ccc(NC(=O)CSc2ccc(-c3ccccc3)nn2)c(Br)c1`, the growth was 14.2%. The value for `CCOc1ccc2ncc(C#Cc3cncc(C(=O)Nc4ccc(CN5CCN(C)CC5)c(C(F)(F)F)c4)c3)n2n1` was -88.8% (active); that for `CC1(c2ccccc2)NC(=O)N(CC(=O)Nc2ccc(C(=O)/C=C/c3ccccc3)cc2)C1=O` (stereo not given) was 72.1%; that for `CC(=O)c1ccc(Nc2nc(SCCC(C)C)nc(-c3ccc(F)cc3)c2C#N)cc1` was 52.3%. The value for `Nc1nc(-c2ccccc2)cs1` was 59.2%; that for `O=C(NO)c1ccc(CN2CCN(c3nc(-c4ccccc4)c4ccccc4n3)CC2)cc1` was 81.7%; that for `O=c1c2ccccc2nc(COc2ccccc2)n1/N=C/c1ccc(N2CCOCC2)cc1` was 43.9%. The value for `O=S(=O)(Nc1ncccn1)c1ccc(-n2c(-c3ccc(Br)cc3)nc(-c3ccccc3)c2-c2ccccc2)cc1` was 26.5%.

Turning to `CCCCCCCCCCCCCCCCCCCC(=O)NCCc1c[nH]c2ccc(OC(=O)NOCCOCCOCCOCCOCCOCCOCCOCCOCCOCCOCCOCCOCCOCCOCCOCCOCCOCCOCCOCCOCCOCCOC)cc12`, the growth was 37.3%. Then `COc1nccnc1NS(=O)(=O)c1ccc(NC2=C(Cl)C(=O)c3nc(C)ccc3C2=O)cc1`, with 111%.
